# Test results taken from PubChem BioAssay (Tox21).
# Results filed as inconclusive are left out. Calls of active or inactive are those of the source. Calls come from the whole dose curve.
# Target: 5-hydroxytryptamine receptor 2A (Homo sapiens) (UniProt P28223)
# Assay: 5-hydroxytryptamine receptor 2A (HTR2A) small molecule agonists, cell-based qHTS assay (AID 1963587); note: nearly all actives have a fitted effect of over 30% in size
# Conditions: HTR2A-CHO cells, calcium flux fluorescence, agonist mode; series mostly up to 76.8 µM; activation: at the top concentration
# In short: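 HTR2A-CHO cells, plated 18 h at 37 C/5% CO2, dye-loaded 1 h at 37 C; compounds in DMSO added by pin tool (agonist mode). Intracellular calcium flux read as kinetic fluorescence on FDSS over 2 min at 1 s intervals.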
# % is set by controls: 0 for no effect and ±100 for the full control effect; potency is the fitted concentration of half-maximal effect.
# 5-hydroxytryptamine receptor 2A (Homo sapiens), sequence (P28223 whole entry, looked up): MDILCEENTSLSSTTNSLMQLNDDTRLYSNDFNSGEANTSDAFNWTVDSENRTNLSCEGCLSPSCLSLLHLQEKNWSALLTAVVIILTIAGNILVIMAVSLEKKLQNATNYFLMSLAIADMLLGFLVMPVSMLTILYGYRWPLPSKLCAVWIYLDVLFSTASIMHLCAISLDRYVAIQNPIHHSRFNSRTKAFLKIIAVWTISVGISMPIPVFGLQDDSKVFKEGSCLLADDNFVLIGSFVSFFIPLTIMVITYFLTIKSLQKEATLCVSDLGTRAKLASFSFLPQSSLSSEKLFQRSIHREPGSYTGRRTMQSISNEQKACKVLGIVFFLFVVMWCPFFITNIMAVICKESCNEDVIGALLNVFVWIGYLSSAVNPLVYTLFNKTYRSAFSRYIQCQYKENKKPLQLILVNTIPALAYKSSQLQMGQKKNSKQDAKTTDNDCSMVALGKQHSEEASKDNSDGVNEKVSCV
Compound,Potency,activation
Nc1ncc([N+](=O)[O-])s1,inactive,–
CCCC1CCCCN1 (stereo not drawn),–,0.111% [at 35.6 µM] (inactive)
ClC(Cl)(Cl)c1ccccc1,inactive,–
CCCCCCCCCCCCBr,–,-1.02% (inactive)
c1ccc2c(c1)Oc1ccccc1O2,inactive,–
CC(Cl)C(=O)O (stereo not drawn),–,-4.02% (inactive)
c1ccc2c(c1)oc1ccccc12,inactive,–
CC[C@H](N)c1ccccc1,–,9.4% (inactive)
CN(CCO)CCO,–,-0.673% (inactive)
COc1ccc(N)cc1,inactive,–
CCCCCCCCCCOC(=O)c1ccccc1C(=O)OCCCCCCCCCC,–,0.0587% (inactive)
CCN(CCO)CCO,–,1.96% (inactive)
O=C1C(Cl)=C(Cl)C(=O)c2ccccc21,6.94 µM (active),–
CN(C)C(=O)C(c1ccccc1)c1ccccc1,inactive,–
CC1=C(C(=O)Nc2ccccc2)SCCO1,inactive,–
Cc1ccccc1CCl,–,1.74% (inactive)
COC(=O)c1ccccc1N,inactive,–
CCC(C)n1c(=O)[nH]c(C)c(Br)c1=O (stereo not drawn),–,-0.253% (inactive)
